From PubChem BioAssay
For some of these results: Results with a measured potency or affinity are listed apart. Inconclusive results are not listed. Some of the results follow. Calls of active or inactive are those of the source.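 Rule for the calls, unless noted: active = signal-lowering compounds whose fitted half-maximal concentration is at or below twice the top tested dose in every run; inconclusive = runs disagree, flat 30 to 70% inhibition, or poor curve fit; inactive = the rest.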

test: small-molecule DNA binding by polarization – biochemical, fluorescence polarization, cherry-pick, counter-screen for EWS/Fli inhibitor project, dose response (AID 720586;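 active = fitted curve reaches a 35% signal fall AC35 below twice the sample's top valid tested dose, actives reach about 48 µM in these data; inactive = the rest, including activity in the rising direction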;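 note: lower polarization ratio signals compound binding to DNA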;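 for activity change, negative = DNA binding: 0% = neutral control median and -100% = 10 µM mitoxantrone control median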); conditions: salmon sperm DNA acridine orange fluorescence polarization; series mostly up to 68 µM; activity change, negative = DNA binding: at the top concentration

Row | SMILES | AC35 | activity change, negative = DNA binding
1 | CCC(C)Cn1c(O)cc2nn(-c3nc4ccccc4s3)c(=O)c-2c1C (configuration not stated) | 48.3 µM (active) | 
2 | COC(=O)Cc1[nH]n(-c2nc3ccccc3s2)c(=O)c1C(C)=Nc1ccc(OC)cc1 |  | 0.058% (inactive)
3 | COc1ccc(/C=C2\SC(=S)N(CCCC(=O)NC3CCCC3)C2=O)cc1OC |  | -20.3% (inactive)
4 | C[C@H]1CN([C@@H](C)CO)C(=O)Cc2cc(NC(=O)C3CC3)ccc2O[C@H]1CN(C)S(=O)(=O)c1ccc(Cl)cc1 |  | -10.7% (inactive)
5 | Cc1noc(C)c1NC(=O)Nc1ccc2c(c1)CC(=O)N([C@@H](C)CO)C[C@@H](C)[C@@H](CN(C)Cc1ccc(Cl)c(Cl)c1)O2 |  | 0.128% (inactive)
6 | CN(CCO)c1ccc(/C=N/Nc2nncc3ccccc23)cc1 |  | -11.9% (inactive)
7 | COc1ccc(-c2nc3c(s2)CCc2onc(-c4ccc(OC)cc4)c2-3)cc1 |  | -8.71% (inactive)
8 | CCOc1cc2[nH]c(=S)n(Cc3ccc(C(=O)N4CCN(C)CC4)cc3)c(=O)c2cc1OCC |  | -9.45% (inactive)
9 | C[C@H](CO)N1C[C@H](C)[C@H](CN(C)CC2CCCCC2)Oc2ccc(NC(=O)CCCCCC(=O)Nc3ccccc3N)cc2CC1=O |  | -3.41% [at 56 µM] (inactive)
10 | N#C[C@@H]1[C@H](c2ccc(C#Cc3cccc(F)c3)cc2)[C@@H](CO)N1C(=O)C1CCCC1 |  | 9.84% (inactive)
11 | OCCN1CCN(C(=S)c2ccc(-c3ccccc3)cc2)CC1 |  | 8.55% (inactive)
12 | COc1ccc(OC)c(Cc2cnc3nc(N)nc(N)c3c2C)c1 |  | -2.4% (inactive)
13 | Cc1ccc(S(=O)(=O)Nc2ccc3c(c2)C(=O)N([C@@H](C)CO)C[C@@H](C)[C@@H](CN(C)Cc2ccc(C(=O)Nc4ccccc4N)cc2)O3)cc1 |  | -13.3% (inactive)
14 | CCn1c(/C=N/NC(=O)c2ccc(OC)cc2)nc2ccccc21 |  | -15.6% (inactive)

test: CMV-driven luciferase expression suppression in HEK293 – cell-based, luminescence, dry powder, counter-screen for Pax8 inhibitor project, dose response (AID 743020); conditions: HEK293 CMV-luciferase reporter, SteadyGlo luminescence, 24 h; series mostly up to 35 µM; activity change, negative = inhibition: at the top concentration;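 note: HEK293 cells stably expressing the CMV luciferase reporter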

Row | SMILES | activity change, negative = inhibition
15 | O=C(Nc1cccc(Cl)c1)Nc1nnc(-c2ccncc2)s1 | -51.4% (inactive)
16 | CCOc1ccc(C(=O)C(CCC(CN(C)C)C(=O)c2ccc(OCC)cc2)CN(C)C)cc1 (configuration not stated) | -36.4% (inactive)
17 | Nc1nc(=S)c2[nH]cnc2[nH]1 | -14.4% (inactive)
18 | O=C(Nc1ccccc1)NN(C(=O)CCl)c1ccccc1 | 4.69% (inactive)
19 | COc1cc(OC)c2c(-c3cccc(-c4ccc(OC)c(F)c4)c3)cc(=O)oc2c1 | -18.4% (inactive)
20 | CCOc1ccc(C(CN2CCOCC2)C(C)=O)cc1OC (configuration not stated) | 13% (inactive)
21 | Cc1cccc(N(Cc2cc(=O)[nH]c3ccccc23)C(=O)CCl)c1 | -1.21% (inactive)
22 | Cc1nc(Nc2nc(CSc3nc4ccccc4[nH]3)cc(=O)[nH]2)nc2ccccc12 | -17.3% (inactive)
23 | COc1ccc(C2=NNC(=Nc3cc(S(=O)(=O)N(C)C)ccc3C)SC2)c(OC)c1 | 3.08% (inactive)
24 | O=C(NC1CCCCC1)C(c1cccnc1)N(C(=O)CCl)c1ccc(F)cc1 (configuration not stated) | 10.5% (inactive)
25 | O=C(Nc1ccc(N2CCN(C(=O)c3ccccc3)CC2)cc1)c1ccc([N+](=O)[O-])o1 | -17.8% (inactive)
26 | COCCn1c(C)cc(C2=NNC(=NC3CC3)SC2)c1C | -20% (inactive)
27 | OCCCNc1nccc(-c2cc(Nc3cccc(Cl)c3)ncn2)n1 | 2.56% (inactive)
28 | Cn1ncc2c(O/N=C(\N)c3ccc(C(F)(F)F)cc3)ncnc21 | 7.5% (inactive)
29 | CCOC(=O)c1c(C)[nH]c2c1-c1ccccc1C(=O)C2=O | 6.64% (inactive)
30 | C(=Cc1cnc2ccccc2n1)c1ccc2c(c1)OCO2 | -41.1% (inactive)
31 | S=c1sc2c(Cl)ncnc2n1-c1ccccc1 | 8.06% (inactive)
32 | O=C(NCc1cc(C(F)(F)F)ccc1Cl)c1cccc2c1C(=O)c1ccc(N3CCC(N4CCCCC4)CC3)cc1S2(=O)=O | -3.91% (inactive)
33 | Cc1cnc(NC(=O)c2ccc3c(c2)OCCO3)s1 | 10% (inactive)
34 | O=C(CCl)N(Cc1ccccc1)c1ccccc1 | -1.57% (inactive)
35 | Cn1c(CCN2CCCC2)nc2cc(NS(=O)(=O)c3ccccc3)ccc21 | 4.33% (inactive)
36 | Cc1ccc(Cl)cc1N1CCN(C(=O)c2noc(C)c2[N+](=O)[O-])CC1 | 8.21% (inactive)
37 | Cc1ccc(NC(=O)Cn2ncc(Cl)c(Cl)c2=O)cc1S(=O)(=O)N1CCCCC1 | 122% (inactive)
38 | COc1ccc(NC(=O)c2c(Nc3ccccc3)sc(C(=O)c3ccc(F)cc3)c2N)cc1 | -15.4% (inactive)
39 | COc1ccccc1C(=O)Nc1nc2ccccc2[nH]1 | 53.6% (inactive)
40 | O=C(NC12CC3CC(CC(C3)C1)C2)c1ccc([N+](=O)[O-])o1 | 8.93% (inactive)

test: general cell-killing toxicity readout – plate reader, dry powder samples, cytotoxicity control for PAX8 inhibitor project, dose response (AID 743021; call rule not given here); conditions: cell line, non-specific cytotoxicity counter-screen; series mostly up to 35 µM; activity change, negative = cytotoxicity: at the top concentration

Row | SMILES | activity change, negative = cytotoxicity
41 | O=C(Nc1cccc(Cl)c1)Nc1nnc(-c2ccncc2)s1 | 19.9% (inactive)
42 | O=C(Nc1ccccc1)NN(C(=O)CCl)c1ccccc1 | -4.38% [at 16 µM] (inactive)
43 | COc1cc(OC)c2c(-c3cccc(-c4ccc(OC)c(F)c4)c3)cc(=O)oc2c1 | -3.93% (inactive)
44 | CCOc1ccc(C(CN2CCOCC2)C(C)=O)cc1OC (configuration not stated) | 19.2% (inactive)
45 | Cc1nc(Nc2nc(CSc3nc4ccccc4[nH]3)cc(=O)[nH]2)nc2ccccc12 | 5.97% (inactive)
46 | COc1ccc(C2=NNC(=Nc3cc(S(=O)(=O)N(C)C)ccc3C)SC2)c(OC)c1 | 9.24% (inactive)
47 | O=C(Nc1ccc(N2CCN(C(=O)c3ccccc3)CC2)cc1)c1ccc([N+](=O)[O-])o1 | 12.9% (inactive)
48 | OCCCNc1nccc(-c2cc(Nc3cccc(Cl)c3)ncn2)n1 | 13.1% (inactive)
49 | Cn1c(CCN2CCCC2)nc2cc(NS(=O)(=O)c3ccccc3)ccc21 | -9.54% (inactive)
50 | Cc1ccc(NC(=O)Cn2ncc(Cl)c(Cl)c2=O)cc1S(=O)(=O)N1CCCCC1 | -8.93% (inactive)
51 | COc1ccc(NC(=O)c2c(Nc3ccccc3)sc(C(=O)c3ccc(F)cc3)c2N)cc1 | -14% (inactive)
52 | O=C(NC12CC3CC(CC(C3)C1)C2)c1ccc([N+](=O)[O-])o1 | 10.3% (inactive)
